Compound activity: PubChem BioAssay, National Center for Advancing Translational Sciences (NCATS)
Only some compounds are listed: those with a hit (about 2.8% of all), similar ones and a draw of the others.
MBNL1 CUG block: blocks human MBNL1 binding to CUG repeat RNA; Potency, µM (highest dose often 57.5 µM), actives largely listed as inhibitors; TR-FRET MBNL1-His/biotin-(CUG)12 binding, 665/545 ratio; Q9NR56; 280,000 tested, 0.036% active; active = well fitted inhibition curve with a large enough effect in the signal ratio, with a control signal flat, not every such curve was filed as active; inconclusive = small, poorly fitted or top-dose-only effect, or effect the other way, or a change in a side signal; inactive = no such curve, though single readings can be large or run the other way; the % refers to the signal ratio
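Compounds (final 92 nM to 58 uM) are added to His-tagged MBNL1 and biotin-(CUG)12, then terbium anti-His antibody and streptavidin-XL665 (5 nM final). After 60 min at room temperature, the 665/545 nm ratio is read.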
DRD3 agonist: agonists of human D3 dopamine receptor; 410,000 tested, 0.58% active; max activation, %; D3R DiscoveRx beta-arrestin cells, luminescence, 90 min; in the data active = max activation above about 30%
Target sequence (P35462 whole entry, looked up): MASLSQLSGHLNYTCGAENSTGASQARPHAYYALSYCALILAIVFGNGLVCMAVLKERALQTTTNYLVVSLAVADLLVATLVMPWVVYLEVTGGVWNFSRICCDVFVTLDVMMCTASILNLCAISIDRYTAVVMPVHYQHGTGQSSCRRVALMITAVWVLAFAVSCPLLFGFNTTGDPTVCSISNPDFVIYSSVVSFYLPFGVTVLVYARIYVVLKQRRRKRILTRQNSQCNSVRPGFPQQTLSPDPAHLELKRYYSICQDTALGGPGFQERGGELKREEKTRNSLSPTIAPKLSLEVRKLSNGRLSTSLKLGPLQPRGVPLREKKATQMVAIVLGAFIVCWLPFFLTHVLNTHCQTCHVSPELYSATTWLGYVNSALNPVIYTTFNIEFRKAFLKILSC
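Agonist-mode cell screen: cells plated at 1500/well and incubated overnight at 37 °C, then exposed to library compounds for 90 min at 37 °C. Detection reagent was added for 30–60 min at room temperature, and luminescence was read.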
CBFb-RUNX1 inh: CBF-beta/RUNX1 interaction disruption | AlphaScreen CBFb-His/RUNX1-biotin binding, biochemical | Potency, µM (series often up to 59.8 µM), actives largely listed as inhibitors | 230,000 tested, under 10 active | Q01196+Q13951
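Interaction loss through any mechanism counts as activity. Pre-formed complex of His-CBF-beta and biotin-RUNX1 (30 nM apiece) is incubated with compound 15 min, then with 50 ng nickel and 50 ng streptavidin beads for 90 min before AlphaScreen detection.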
PTHR1 ag: agonists of human PTHR1 parathyroid hormone receptor; Q03431; HEK293 GP2 PTHR1 cells, GloSensor cAMP luminescence, 1 h; Potency, µM (titrated, usually from 115 µM), hits mostly activators; 410,000 tested, 0.075% active; AID 743266; note: nearly all actives have a fitted effect of over 55% in size
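HEK-293-derived GP2 cells expressing PTHR1 and a GloSensor cAMP reporter, 3,000/well, plated overnight, given luciferin plus IBMX (each 0.5 mM as added) for 1 h at 37 °C, then compound for 1 h at 37 °C. Luminescence was read after 15 min at room temperature.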
D3 antag: antagonists of human D3 dopamine receptor | max response, negative = inhibition, % | 360,000 tested, 2.5% active | AID 652054 | P35462 | D3R cells, DiscoveRx beta-arrestin luminescence, antagonist mode; hits give low values; in the data active = max response below about -50%; inconclusive = no clear call, values can overlap the other calls
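Cells expressing the human receptor were seeded at 1500 cells/well, incubated overnight at 37 degrees C in 5% CO2, then exposed to library compounds with dopamine controls for 90 minutes at 37 degrees C before luminescent detection.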
a7 integrin act: activates integrin-mediated alleviation for muscular dystrophy; alpha7betagal myoblasts, beta-gal FDG fluorescence, 48 h; Potency, µM (doses to about 38.3 µM), most hits filed as activators; 350,000 tested, 0.064% active; note: nearly all actives have a fitted effect of over 60% in size
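alpha7betagal+/- myoblasts (passage 13, 250/well) treated 48 h at 37C with compounds at 1:260 dilution of DMSO stock. Lysed, then beta-galactosidase activity read as FDG fluorescence (ex 480/em 540) after 30 min, with pre-read for autofluorescence.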
Numbers stand for hits. Unless noted, calls come from the whole dose curve; as a rule, active = well fitted curve in the direction sought with a large enough effect; inconclusive = small, poorly fitted or top-dose-only effect, or another doubt; inactive = no such curve, though single readings can be large; an effect the other way counts as inactive or inconclusive.

`CCCCNC(=O)C1c2ccccc2OCC(=O)N1Cc1ccccn1` (stereo not drawn) gave DRD3 agonist inactive, PTHR1 ag inactive and D3 antag inconclusive.
`S=c1[nH]nc(-c2cc(-c3ccccc3)n[nH]2)n1/N=C/C(Br)=C/c1ccccc1` gave DRD3 agonist inactive, CBFb-RUNX1 inh inactive, PTHR1 ag inactive, D3 antag -67 and a7 integrin act inactive.
`CCCOc1ccc(-c2nonc2NC(=O)c2ccco2)cc1OCCC` gave DRD3 agonist inactive and PTHR1 ag inactive.
`CC1CCCC(NC(=O)CSc2ccc(F)cc2)C1C` (stereo not drawn) gave MBNL1 CUG block inactive, DRD3 agonist inactive, CBFb-RUNX1 inh inactive, PTHR1 ag inactive, D3 antag inactive and a7 integrin act inactive.
`Nc1ccc2c3c(cccc13)-c1ccccc1-2` gave DRD3 agonist 30, PTHR1 ag inactive, D3 antag inactive and a7 integrin act inactive.
Cc1cccc(C(=O)NCN2CCN(c3ccccc3C#N)CC2)c1 was read as DRD3 agonist inactive, CBFb-RUNX1 inh inactive, PTHR1 ag inactive and D3 antag -76.
For COc1cc2c(C(=O)NCCCN3CCN(c4cccc(Cl)c4)CC3)cn(C)c(=O)c2cc1OC the results were MBNL1 CUG block inactive, DRD3 agonist 31.1, CBFb-RUNX1 inh inactive, PTHR1 ag inactive, D3 antag -56.1 and a7 integrin act inactive.
`Clc1cccc(/C=N/Nc2nc(Cl)nc3ccccc23)c1` gave MBNL1 CUG block inactive, DRD3 agonist inactive, CBFb-RUNX1 inh inactive, PTHR1 ag inactive, D3 antag -60 and a7 integrin act inactive.
c1ccc(CCNc2nc(-c3ccccn3)nc3ccccc23)cc1 was read as DRD3 agonist inactive, CBFb-RUNX1 inh inconclusive, PTHR1 ag inactive, D3 antag -70 and a7 integrin act inactive.
Screening Cn1c(=O)c2c([nH]c(=S)n2CCCc2ccccc2)n(C)c1=O returned MBNL1 CUG block inactive, DRD3 agonist inactive, PTHR1 ag inactive, D3 antag inactive and a7 integrin act inactive.
For CC(C)NC(=O)COc1coc(CN2CCN(c3ccccc3)CC2)cc1=O the results were MBNL1 CUG block inactive, DRD3 agonist inactive, PTHR1 ag inactive, D3 antag -62 and a7 integrin act inactive.
`CCSc1nc2ccccc2n1C(=O)/C=C\c1ccc(OC)c(OC)c1` gave MBNL1 CUG block inactive, DRD3 agonist inactive, CBFb-RUNX1 inh inactive, PTHR1 ag inactive, D3 antag -54 and a7 integrin act inactive.
`CO[C@@]1(NC(=O)Cc2cccs2)C(=O)N2C(C(=O)O)=C(COC(N)=O)CSC21` (stereo partly drawn) gave CBFb-RUNX1 inh inactive.
Screening CCCN(CCC)c1nc(-c2ccccn2)nc2ccccc12 returned MBNL1 CUG block inactive, DRD3 agonist inactive, PTHR1 ag inactive, D3 antag inconclusive and a7 integrin act inactive.
For CC(C)C[C@@H](CN)NC(=O)c1nc[nH]c1C(=O)N[C@@H](C)C(=O)CNC[C@H](CC(C)C)NC(=O)c1nc[nH]c1C(=O)N[C@@H](CC(=O)O)C(=O)O the results were DRD3 agonist inactive, PTHR1 ag inactive, D3 antag inactive and a7 integrin act inactive.
Screening Brc1ccccc1OCCNCc1ccccc1 returned MBNL1 CUG block inactive, DRD3 agonist inactive, CBFb-RUNX1 inh inactive, PTHR1 ag inactive, D3 antag -71 and a7 integrin act inactive.
c1ccc(CN(CC2=NCCN2)c2ccccc2)cc1 was read as MBNL1 CUG block inactive, DRD3 agonist inactive, CBFb-RUNX1 inh inactive, PTHR1 ag inactive and D3 antag inactive.
O=C(NCCCN1CCN(CCCNC(=O)c2cccc(Cl)c2)CC1)c1cccc(Cl)c1 was read as MBNL1 CUG block inactive, DRD3 agonist inactive, CBFb-RUNX1 inh inactive, PTHR1 ag inactive, D3 antag inactive and a7 integrin act inactive.
CCc1nnc(NS(=O)(=O)c2ccc(NC(=O)/C=C/C(=O)O)cc2)s1 was read as MBNL1 CUG block inactive, DRD3 agonist inactive, PTHR1 ag inconclusive, D3 antag -62 and a7 integrin act inactive.
O=C(NCc1cccc(C(F)(F)F)c1)C1C(=O)Nc2ccccc2C(=O)N1C1CCCC1 (stereo not drawn) was read as DRD3 agonist inactive, PTHR1 ag inactive and D3 antag inactive.
`O=C(NCCCNC(=O)c1cccs1)c1cccs1` gave MBNL1 CUG block inactive, DRD3 agonist inactive, CBFb-RUNX1 inh inactive, PTHR1 ag inactive, D3 antag -64 and a7 integrin act inactive.
Screening COc1ccc(S(=O)(=O)N2CCCC2CNC(=O)C(=O)NC2CCCC2)cc1 (stereo not drawn) returned DRD3 agonist inactive, PTHR1 ag inactive, D3 antag inactive and a7 integrin act inactive.
Screening CNC(=S)NN=C(C)CCCC(C)=NNC(=S)NC returned DRD3 agonist inactive, PTHR1 ag inactive, D3 antag inactive and a7 integrin act inactive.
`Cc1ccc(-n2c(=O)c3c(cnn3C)n(CC(=O)Nc3c(C)cccc3C)c2=O)cc1` gave DRD3 agonist inactive and PTHR1 ag inactive.
NNc1nc2sc3c(c2c(=O)[nH]1)CCc1ccccc1-3 was read as MBNL1 CUG block inactive, DRD3 agonist inactive, CBFb-RUNX1 inh inactive, PTHR1 ag inactive, D3 antag -55 and a7 integrin act inactive.
Screening Cc1ccc(OCCC(=O)OCC(=O)NCCc2ccccc2)cc1 returned MBNL1 CUG block inactive, DRD3 agonist inactive, CBFb-RUNX1 inh inactive, PTHR1 ag inactive, D3 antag inactive and a7 integrin act inactive.
Cc1cc(Sc2ccc([N+](=O)[O-])cn2)ccc1Br was read as DRD3 agonist inactive, PTHR1 ag inactive, D3 antag inactive and a7 integrin act inactive.
CN1CCC(=C2c3ccccc3Sc3ccccc32)CC1 was read as DRD3 agonist inactive, CBFb-RUNX1 inh inconclusive, PTHR1 ag inactive and D3 antag -108.
`O=C(Nc1ccccc1)c1nnsc1S(=O)c1ccc(Cl)cc1` (stereo not drawn) gave MBNL1 CUG block inactive, DRD3 agonist inactive, CBFb-RUNX1 inh inactive, PTHR1 ag inactive, D3 antag -58.9 and a7 integrin act inactive.
`O=C(/C=C/c1ccc(Br)cc1)N1CCN(Cc2ccccc2)CC1` gave DRD3 agonist inactive, PTHR1 ag inactive, D3 antag inactive and a7 integrin act inactive.
